Source: PubChem BioAssay (NCATS)
Records with an inconclusive call do not appear. A call without a number means that no potency is given here. Active and inactive are the calls of the source. Calls follow the shape of the dose curve; as a rule, active = well fitted curve in the direction sought with a large enough effect; inconclusive = small, poorly fitted or top-dose-only effect, or another doubt; inactive = no such curve, though single readings can be large; an effect the other way counts as inactive or inconclusive.

Assays:
[1] = S16 Schwann cell PMP22 intronic element firefly luciferase assay (AID 624032); details: S16 rat Schwann cells, PMP22 element FLuc, 24 h; series mostly up to 57.5 µM; also: nearly all actives have a fitted effect of over 30% in size
Summary of the method: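 Rat S16 Schwann cells stably carrying firefly luciferase driven by a PMP22 intronic element, in 10% FBS, treated 24 h at 37 C. ONE-Glo luminescence normalized to PTC124 control and DMSO (0%); curves classed by r2, magnitude and activity.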

AA1029 = assay: qHTS profiling for inhibitors of Plasmodium falciparum proliferation (AID 504749); also: nearly all actives have a fitted effect of over 60% in size; also: potency is read from the fitted curve at half-maximal effect; details: P. falciparum in erythrocytes, SYBR Green DNA, 72 h; series mostly up to 28.7 µM
Summary of the method: (§1)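 Each compound contacts P. falciparum-infected red blood cells for 72 h at 37 C; lysis buffer (Tris, EDTA, saponin, Triton X, SYBR Green I) is added and fluorescence measured next morning; values normalized to controls.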

CP194 = assay: as above; details: P. falciparum in erythrocytes, SYBR Green DNA, 72 h; series mostly up to 28.7 µM
Summary of the method: as §1

CP260 = assay: as above; details: P. falciparum in erythrocytes, SYBR Green DNA, 72 h; series mostly up to 28.7 µM
Summary of the method: as §1

CP297 = assay: as above; details: P. falciparum in erythrocytes, SYBR Green DNA, 72 h; series mostly up to 28.7 µM
Summary of the method: as §1

CP315 = assay: as above; details: P. falciparum in erythrocytes, SYBR Green DNA, 72 h; series mostly up to 28.7 µM
Summary of the method: as §1

DIV14 = assay: as above; details: P. falciparum in erythrocytes, SYBR Green DNA, 72 h; series mostly up to 28.7 µM
Summary of the method: as §1

DIV17 = assay: as above; details: P. falciparum in erythrocytes, SYBR Green DNA, 72 h; series mostly up to 28.7 µM
Summary of the method: as §1

ICS = assay: as above; details: P. falciparum in erythrocytes, SYBR Green DNA, 72 h; series mostly up to 28.7 µM
Summary of the method: as §1

JCK = assay: as above; details: P. falciparum in erythrocytes, SYBR Green DNA, 72 h; series mostly up to 28.7 µM
Summary of the method: as §1

TAB165 = assay: as above; details: P. falciparum in erythrocytes, SYBR Green DNA, 72 h; series mostly up to 28.7 µM
Summary of the method: as §1

[2] = qHTS Assay for Identification of Small Molecule Antagonists for Thrombopoietin (TPO) Signaling Pathway (AID 918); details: TPO-dependent cell signaling reporter, antagonist mode; also: potency is read from the fitted curve at half-maximal effect; nearly all actives have a fitted effect of over 60% in size
Summary of the method: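 Inhibition read as reduced luciferase luminescence after 24 h at 37 C in IL-3-deprived Ba/F3 cells carrying human TPO receptor and GPIIb-promoter reporter, stimulated with 26 pM TPO (final, its EC50) alongside compound.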

[3] = molecular target: DNA dC->dU-editing enzyme APOBEC-3G (Homo sapiens) (UniProt Q9HC16); assay: qHTS for inhibitors of Vif-A3G interactions: Validation (AID 588379); details: Vif-A3G protein interaction assay; series mostly up to 46.1 µM
Summary of the method: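 Yellow fluorescence (Ex 488, Em 500-530) of Vif-coexpressing HeLa A3G-eYFP cells, scanned by Acumen cytometer, reports blocked A3G degradation. Cells plated at 700/well overnight at 37 deg C before compound addition, then a further overnight compound incubation at 37 deg C.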

DNA dC->dU-editing enzyme APOBEC-3G (Homo sapiens), sequence (Q9HC16 whole entry, looked up): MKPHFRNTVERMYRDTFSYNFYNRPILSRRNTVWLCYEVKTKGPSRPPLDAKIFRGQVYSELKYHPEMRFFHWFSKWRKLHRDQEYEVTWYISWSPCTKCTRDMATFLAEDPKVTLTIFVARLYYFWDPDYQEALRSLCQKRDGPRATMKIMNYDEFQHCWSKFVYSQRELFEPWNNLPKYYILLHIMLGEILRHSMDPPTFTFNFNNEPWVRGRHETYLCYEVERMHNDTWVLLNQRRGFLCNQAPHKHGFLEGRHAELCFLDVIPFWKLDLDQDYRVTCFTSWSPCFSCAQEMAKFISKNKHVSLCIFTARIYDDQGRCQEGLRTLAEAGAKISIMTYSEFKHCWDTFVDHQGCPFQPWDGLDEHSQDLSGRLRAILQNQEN

Compound | outcome [1] | Potency (AA1029) | Potency (CP194) | Potency (CP260) | Potency (CP297) | Potency (CP315) | Potency (DIV14) | Potency (DIV17) | Potency (ICS) | outcome (JCK) | Potency (TAB165) | Potency [2] | outcome [3]
C[N+]1([O-])[C@H]2CC[C@H]1CC(OC(=O)[C@@H](CO)c1ccccc1)C2 (stereo partly drawn) | inactive | inactive | inactive | inactive | inactive | inactive | inactive | inactive | inactive | inactive | inactive |  | 
C[C@@H]1O[C@@H](O[C@H]2C[C@@H](O)[C@@]3(CO)[C@H]4[C@H](O)C[C@]5(C)[C@@H](C6=CC(=O)OC6)CC[C@]5(O)[C@H]4CC[C@@]3(O)C2)[C@@H](O)[C@H](O)[C@H]1O |  | inactive |  | inactive | inactive |  | inactive | inactive | inactive | inactive | inactive |  | 
C[C@@H](Cc1ccc(O)cc1)NC[C@@H](O)c1cc(O)cc(O)c1 | inactive | inactive | inactive | inactive | inactive | inactive | inactive | inactive | inactive | inactive | inactive |  | 
O=C1C[C@@H]2OCC=C3CN4CC[C@]56c7ccccc7N1[C@@H]5[C@@H]2[C@H]3C[C@H]46 (tested in a mixture with another compound) | inactive |  |  |  |  |  |  |  |  |  |  |  | 
C=C[C@@H]1CN2CC[C@H]1C[C@H]2[C@H](O)c1ccnc2ccccc12 | inactive | 891 nM (active) | 849 nM (active) | 794 nM (active) | 757 nM (active) | 1200 nM (active) | 426 nM (active) | 379 nM (active) | 224 nM (active) |  | 355 nM (active) |  | 
CC(=O)c1c(O)c(C)c(O)c(Cc2c(O)c3c(c(C(=O)/C=C\c4ccccc4)c2O)OC(C)(C)C=C3)c1O |  |  |  |  |  |  |  |  |  |  |  | 2510 nM (active) | inactive
